Data published in the supplement of paper PMC13380429.

Tested on: Vero E6 infected with SARS-CoV-2
Assay: inhibition of SARS-CoV-2 cytopathic effect; higher = more antiviral protection, active = above 15
Details: 48 h

Measured: inhibition of SARS-CoV-2 cytopathic effect

Cc1ccc([N+](=O)[O-])cc1S(=O)(=O)N(C)C
inactive: 1 nM -1.97% | 8.33 nM -4.63% | 100 nM -0.38% | 833.33 nM -0.5% | 10000 nM -0.2%

FC(F)(F)c1cccc(C2=CCN(CCc3ccc4ccccc4c3)CC2)c1 [xaliproden]
inactive: 1 nM -0.86% | 8.33 nM -1.4% | 100 nM 1.4% | 833.33 nM 0.49% | 10000 nM 0.49%

CC(=O)O[C@]1(C(C)=O)CC[C@H]2[C@@H]3C=C(C)C4=CC(=O)CC[C@]4(C)[C@H]3CC[C@@]21C [megestrol-acetate]
inactive: 1 nM -0.56% | 8.33 nM -0.6% | 100 nM -1.59% | 833.33 nM -0.54% | 10000 nM 0.33%

CC(=O)Nc1c(I)c(C(=O)O)c(I)c(N(C)C(C)=O)c1I [metrizoic-acid]
inactive: 1 nM -1.11% | 8.33 nM 0.34% | 100 nM 0.21% | 833.33 nM 2.48% | 10000 nM 1.65%

CCC(=O)NC1CCc2cccc(OC)c2C1 (stereo not given)
inactive: 1 nM 0.92% | 8.33 nM 1.4% | 100 nM 2.16% | 833.33 nM 7.57% | 10000 nM 4.57%

COc1c(C)cnc(Cn2cnc3c(Cl)nc(N)nc32)c1C
inactive: 1 nM -0.38% | 8.33 nM 2.24% | 100 nM 0.07% | 833.33 nM 3.31% | 10000 nM 6.01%

CN(C)C(=O)C(=O)c1cn(C)c2cc(Cl)c(C(=O)N3CCC(Cc4ccc(F)cc4)CC3)cc12
inactive: 1 nM 2.15% | 8.33 nM -1.11% | 100 nM -2.84% | 833.33 nM -2.05% | 10000 nM 6.33%
